Screens as filed in PubChem BioAssay.
Only some compounds are listed: those with a hit (about 18% of all), similar ones and a draw of the others.
VP16 counter = VP16 counterscreen qHTS for inhibitors of ROR gamma transcriptional activity. Drosophila S2 Gal4-VP16 UAS-luciferase, luminescence, 20 h. Potency, µM (top dose mostly 53.6 µM), inactives show at the top dose activity, negative = inhibition, most hits filed as inhibitors. 310,000 tested, 3.5% active. AID 2546, 2010;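 also: Gal4-VP16 expression switched on by copper sulfate through the metallothionein promoter; potency is read from the fitted curve at half-maximal effect; nearly all actives have a fitted effect of over 50% in size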
IL1B secr inh = qHTS for Inhibitors of Inflammasome Signaling: IL-1-beta AlphaLISA Primary Screen. THP-1 LPS/ATP IL-1B secretion, AlphaLISA, 16 h; hits give low values. activity change, % at 57.5 µM. 360,000 tested, 4.7% active; in the data active = activity change below about -50%; inconclusive = mostly about -30% to -49%
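Secreted IL-1B measured by AlphaLISA bead assay after 16 h compound exposure of THP-1 cells; compounds (final up to 57.5 uM) added 1 h before LPS (250 ng/mL) and ATP (1.25 mM) stimulation; lower signal means less secretion.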
LDHA block = qHTS assay for inhibitors of human lactate dehydrogenase. L-lactate dehydrogenase A chain (Homo sapiens), P00338. purified LDHA, NADH/diaphorase-resazurin fluorescence; hits give low values. activity change, % (values are at about 110 or 230 µM). 480,000 tested, 0.15% active; in the data active = activity change below about -30%; inconclusive = mostly about -25% to -30%;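 also: plate controls were DMSO wells for no effect and wells without enzyme for full effect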
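Enzyme activity of human lactate dehydrogenase 5 (2 nM; 0.06 mM NADH, 0.2 mM pyruvate, 5 min, RT) is measured via a resazurin/diaphorase fluorescence readout of residual NADH.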
DT40 TDP1 CPT = qHTS for Inhibitors of human tyrosyl-DNA phosphodiesterase 1 (TDP1): qHTS in cells in presence of CPT. AID 686979, 2013. 420,000 tested, 12% active. Potency, µM (top dose mostly 46.2 µM), inactives show at the top dose activity change, negative = growth inhibition, most hits filed as inhibitors. chicken DT40 Tdp1-/-;hTDP1 cells + 20 nM CPT, ATP luminescence, 48 h; also: potency is read from the fitted curve at half-maximal effect; nearly all actives have a fitted effect of over 55% in size
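Chicken DT40 Tdp1-/- cells complemented with human TDP1, 400 cells/well, exposed to compounds plus 20 nM camptothecin for at least 48 h at 37 C; viability read as ATP content by CellTiter-Glo luminescence.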
DT40 TDP1 no CPT = qHTS for Inhibitors of human tyrosyl-DNA phosphodiesterase 1 (TDP1): qHTS in cells in absence of CPT; Potency, µM (titrated, usually from 46.2 µM), for the others: at the highest dose activity change, negative = growth inhibition, most hits filed as inhibitors; DT40 Tdp1-/- hTDP1 cells, no CPT, ATP luminescence, 48 h; 420,000 tested, 15% active; also: potency is read from the fitted curve at half-maximal effect; nearly all actives have a fitted effect of over 55% in size
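Growth of hTDP1-complemented DT40 Tdp1-knockout cells is measured by ATP luminescence after at least 48 hr compound exposure at 37 °C, with DMSO substituting for the 20 nM CPT used in the parallel screen.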
RORgamma inh = qHTS for inhibitors of ROR gamma transcriptional activity. Drosophila S2 Gal4-RORgamma UAS-luciferase reporter, 20 h. Potency, µM (highest dose often 53.6 µM), without a hit: top-dose activity change, negative = inhibition, hits mostly inhibitors. 310,000 tested, 5.4% active; also: potency is read from the fitted curve at half-maximal effect; nearly all actives have a fitted effect of over 60% in size
Target sequence (P51450 whole entry, looked up, the tested form may be a part): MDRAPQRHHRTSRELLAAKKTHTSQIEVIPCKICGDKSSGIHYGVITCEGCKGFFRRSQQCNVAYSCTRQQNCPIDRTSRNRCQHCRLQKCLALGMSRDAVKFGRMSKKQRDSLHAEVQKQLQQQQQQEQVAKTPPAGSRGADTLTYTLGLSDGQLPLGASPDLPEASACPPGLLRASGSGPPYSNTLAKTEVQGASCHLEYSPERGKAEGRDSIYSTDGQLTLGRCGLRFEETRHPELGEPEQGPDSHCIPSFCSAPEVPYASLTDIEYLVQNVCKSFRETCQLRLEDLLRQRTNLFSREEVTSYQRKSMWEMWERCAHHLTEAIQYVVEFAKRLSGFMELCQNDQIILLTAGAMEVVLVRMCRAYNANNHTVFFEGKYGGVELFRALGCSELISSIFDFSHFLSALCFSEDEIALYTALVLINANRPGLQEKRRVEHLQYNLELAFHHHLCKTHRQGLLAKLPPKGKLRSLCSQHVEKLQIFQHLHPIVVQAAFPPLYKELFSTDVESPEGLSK
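Luminescence from a UAS-regulated Photinus luciferase reporter in stably transfected Drosophila Schneider cells is measured; decreased signal marks ROR gamma inhibition. Fusion expression is induced by 700 uM copper sulfate for 20 hr.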
The depositor's hits bear a star; i = inactive; ? = inconclusive; . = no result shown; [ ] = remark or other dose. Unless noted, calls follow the shape of the dose curve; as a rule, active = well fitted curve in the direction sought with a large enough effect; inconclusive = small, poorly fitted or top-dose-only effect, or another doubt; inactive = no such curve, though single readings can be large; an effect the other way counts as inactive or inconclusive. Unless noted, % is scaled to controls: 0 for no effect and ±100 for the full control effect.

SMILES | VP16 counter | IL1B secr inh | LDHA block | DT40 TDP1 CPT | DT40 TDP1 no CPT | RORgamma inh
COC(=O)[C@H](Cc1ccccc1)NC(=O)Nc1ccc2oc(-c3cccnc3)nc2c1 | . | . | 10 | . | . | .
Cc1ccccc1Cn1c(-c2cccs2)nc2ccccc21 | . | . | -2 | ? | 16µM* | .
Fc1ccc(Sc2ncccc2Cl)cc1 | . | . | -2 | . | . | .
COc1ccc(C(=O)OCC(=O)Nc2ccc(Cl)c(C(F)(F)F)c2)c(OC)c1OC | ? | -20 | 3 | 21µM* | 21µM* | 40%
Cc1cc(C)n2c(Nc3ccc4c(c3)OCCO4)c(-c3ccccc3)nc2n1 | -2% | -15 | 3 | ? | ? | -4%
COc1cccc(-c2cc(=O)c3cc(NC(=O)c4ccccc4)ccc3[nH]2)c1 | -15% | 170 | -2 | 4.6µM* | 4.1µM* | ?
CCN(C(=O)Cn1nc(-c2ccc(Br)cc2)ccc1=O)c1cccc(C)c1 | . | . | 2 | . | . | .
Cc1ncoc1C(=O)Nc1ncc([N+](=O)[O-])s1 | ? | 4 | -4 | ? | ? | ?
O=C(NCc1ccco1)C1CCCN(c2ncnc3c2nc2n3CCCCC2)C1 (stereo unspecified) | 1% | 11 | 1 | ? | 13µM* | 10%
O=C(/C=C/c1ccc(F)cc1)c1ccc(O)cc1 | . | . | 1 | . | . | .
Cc1c(NC(=O)c2ccccc2NC(=O)COc2ccccc2)cccc1C(=O)O | 13µM* | -3 | -13 | 3% | 5% | 7.9µM*
CCn1nc(C(=O)Nc2cccc(C)n2)c2ccccc2c1=O | . | . | 11 | . | . | .
CC(=O)Nc1cccc(NC(=O)C(=O)NCCc2csc(-c3ccc(C(F)(F)F)cc3)n2)c1 | . | . | 4 | . | . | .
CC(=O)n1cc(C=O)c2ccccc21 | . | . | 4 | 11% | -28% | .
COc1ccc(CNC(=O)C2(C)Cc3c(-c4ccc5c(c4)OCO5)ccnc3O2)cc1OC (stereo unspecified) | . | 24 | -4 | ? | 16µM* | .
CCCC(C)NC(=O)c1cc(Br)c(Br)s1 (stereo unspecified) | . | . | 10 | . | . | .
Cc1ccccc1CSc1nc2[nH]ncc2c(=O)[nH]1 | 26% | -10 | -13 | -25% | ? | -10%
CCN(CC)Cc1c(O)ccc2c(=O)c(-c3ccc4c(c3)OCCO4)coc12 | 4%[0.365 µM] | 1 | -1 | 3.3µM* | 10µM* | 23%
Cc1c(C)c2ccc(OCC(=O)Nc3nc4ccccc4[nH]3)cc2oc1=O | . | . | 0 | . | . | .
CCCNC(N)=S | . | . | 1 | . | . | .
N#Cc1cnc2nc(SCc3ccccc3)nn2c1 | 7% | -70* | -1 | -1% | ? | -14%
COc1ccc(-c2cc(=Nc3ccc(C)cc3)c3ccccc3o2)cc1 | -18% | ? | -3 | ? | ? | 0%
CCc1nc(N)c(C#N)c(-c2ccccc2OC)c1C | 0% | 13 | -4 | 13µM* | 1% | -24%
O=C(CSc1nc2ccccc2c(=O)n1-c1ccc(F)cc1)Nc1ccc(Cl)c(S(=O)(=O)N2CCOCC2)c1 | -13% | -1 | -4 | ? | 16µM* | ?
Cc1cc(C)nc(N/N=C/C2=C(O)CC(c3ccc(F)cc3)CC2=O)n1 (stereo unspecified) | -17% | 252 | -5 | 23µM* | 9.2µM* | ?
SMILES | VP16 counter | IL1B secr inh | LDHA block | DT40 TDP1 CPT | DT40 TDP1 no CPT | RORgamma inh
COC(=O)c1ccc(-c2ccc(/C=N/NC(=O)Cc3nnc(N)s3)o2)cc1 | 13% | -86* | -6 | 1% | ? | 6%
CCCCNC(=O)CSc1cc(C(=O)NC2CC2)c2ccccc2n1 | . | . | 4 | . | . | .
COc1ccc(/C=N/Nc2cc(N3CCCC3)nc(N3CCCC3)n2)cc1 | -5% | -91* | 36 | 21µM* | 21µM* | 13µM*
Clc1cccc(CSc2nc(CN3CCOCC3)nc3ccccc23)c1 | . | . | -10 | . | . | .
CC(C)Oc1ccc(C(=O)Nc2cccc(-c3nc4ccccc4o3)c2)cc1 | . | . | 2 | . | . | .
Cc1ccc(C(=O)N2CCN(c3cc(Cl)ccc3C)CC2)s1 | . | . | 13 | . | . | .
C=CCOc1ccc2c(C)c(CCC(C)C)c(=O)oc2c1 | . | . | 4 | . | . | .
Cc1cc(C)n(-c2nc3ccccc3c(=O)n2OCc2ccc(Cl)cc2)n1 | ? | 36 | 0 | ? | ? | 10µM*
CCOC(=O)c1ccccc1NC(=O)c1c(-c2ccccc2)noc1C | . | . | -2 | 9.2µM* | 4.6µM* | .
O=C1CC(c2cccs2)c2cc3c(cc2N1)OCCO3 (stereo unspecified) | 7% | 7 | -6 | ? | 21µM* | -29%
Cc1ccc2oc(C(=O)NCCc3ccc(S(N)(=O)=O)cc3)cc(=O)c2c1 | . | . | 4 | . | . | .
C/C(=N\NC(=S)NC(C)C)c1ccccc1 | 3.5µM* | -6 | -8 | ? | ? | 0.56µM*
Fc1cccc(Cc2c(-c3ccc(Cl)cc3)nc3ccc(Br)cn23)c1 | . | ? | -7 | ? | 16µM* | .
COC(=O)CNC(=O)Nc1cc(C(=O)NCc2ccc(C(C)C)cc2)ccc1N1CCCC1 | . | . | 0 | . | . | .
O=C(/C=C/c1ccccc1)Nc1ccc(Br)cn1 | -3% | 0 | -8 | 2.3µM* | 2.3µM* | 14%
Cc1oc(-c2nc(C#N)c(NC(C)C)o2)cc1S(=O)(=O)N(C)Cc1ccccc1 | . | . | 7 | . | . | .
Cc1cc(C(C)(C)C)ccc1OCCCCN1CCCC1 | ? | -11 | -2 | ? | ? | 93%
CN(c1ccc(OCC(=O)N2CCN(c3ncccn3)CC2)cc1)S(=O)(=O)c1cccs1 | . | . | 9 | . | . | .
CCCCc1ccc(NC(=O)Nc2cnccn2)cc1 | 1% | 15 | -1 | 15µM* | 23µM* | ?
C=CCn1cn[nH]c1=S | -13% | 26 | -8 | 5.2µM* | 0% | ?
COc1cc(CNC(C)C)ccc1OCC(=O)Nc1cccc2ccccc12 | 5% | -20 | -2 | 26µM* | 18µM* | 8%
O=C(O)/C=C/c1ccc(Oc2ccc(Cl)cc2)cc1 | . | . | -12 | . | . | .
